Data on 40 compounds can be found in PubChem BioAssay (NCATS).

Several values for one entry are separate records, joined by “and”; a condition that tells them apart may be missing. Equal values may be shown once. Results filed as inconclusive are left out. The source holds several records for some structures; these can differ, active in one and inactive in another. Activity calls are given as the source filed them. Calls come from the whole dose curve; as a rule, active = well fitted inhibition curve with a large enough effect; inconclusive = small, poorly fitted or top-dose-only effect; inactive = no such curve, though single readings can be large or run the other way.
% is set by controls: 0 for no effect and ±100 for the full control effect.

This test is described as follows: Primary qHTS for inhibitors of nuclear receptor binding SET domain protein 2 (NSD2) in an RCH-ACV wild type WT cells (2C) (AID 1645877). Note: nearly all actives have a fitted effect of over 70% in size. To be noted: RCH-ACV (leukaemia line) NSD2 WT (2C) viability, CellTiter-Glo, 72 h; series mostly up to 44.9 µM; activity change, negative = cell killing: at the top concentration. An excerpt: Assay Provider: Jonathan D. Licht, MD
University of Florida College of Medicine, Gainesville, FL
Mutations in epigenetic regulators are common in relapsed pediatric acute lymphoblastic leukemia (ALL). Here, we uncovered the mechanism underlying the relapse of ALL driven by an activating mutation of the NSD2 histone methyltransferase (p.E1099K). […] Correction of this mutation restored glucocorticoid sensitivity. The transcriptional response to glucocorticoids was blocked in NSD2 mutant cells due to depressed glucocorticoid receptor (GR) levels and the failure of glucocorticoids to autoactivate GR expression. […] Pre-treatment of NSD2 p.E1099K cell lines and PDX samples with PRC2 inhibitors reversed glucocorticoid resistance in vitro and in vivo.
High-throughput drug screening of isogenic RCH-ACV cell lines was performed at the National Center for Advancing Translational Science (NCATS), National Institutes of Health as previously described (1). Briefly, isogenic RCH-ACV NSD2 p.E1099K mutant (9B) and WT cells (2C) were plated at 500 cells/well in a 1536-well plate with a 72-hour incubation with compounds prior to addition of CellTiter-Glo to assess cell viability. NCATS libraries screened include: NPC, MIPE 5.0, Kinase and NPACT. To determine compound activity in the qHTS assay, the concentration-response data for each sample was plotted and modeled by a four-parameter logistic fit yielding IC50 and efficacy (maximal response) values. The area under the curve (AUC) of the dose-response curve ensures both efficacy (magnitude of cell killing) and potency (concentration that elicits cell killing) are accounted for in the analysis of activity.
1. Tobie D Lee, Olivia W Lee, Kyle R Brimacombe, Lu Chen, Rajarshi Guha, Sabrina Lusvarghi, Bethilehem G Tebase, Carleen Klumpp-Thomas, Robert W Robey, Suresh V Ambudkar, Min Shen, Michael M Gottesman, Matthew D Hall. A High-Throughput Screen of a Library of Therapeutics Identifies Cytotoxic Substrates of P-glycoprotein. Mol Pharmacol. 2019, Nov;96(5):629-640.
For orientation: qHTS replaces the single test concentration by a dilution series.
Consider `CC(=O)Nc1cc([As](=O)(O)O)ccc1O`, for which the “activity change, negative = cell killing” value is 3.44% (inactive). With `O=C1CC[C@@]2(O)[C@H]3Cc4ccc(O)c5c4[C@@]2(CCN3CC2CC2)[C@H]1O5`, the Potency result is “inactive”. The same measure, in the same setting: in the case of `Oc1cccc2cccnc12` it was 34.4 µM (active) and inactive. Consider `O=C1NCN(c2ccccc2)C12CCN(CC1COc3ccccc3O1)CC2` (stereo not given), for which the “activity change, negative = cell killing” value was -12.3% (inactive). For `CC[N+](CC)(CC)CC`, the compound was called inactive. Regarding `CC[N+]1(C)CCCC(OC(=O)C(O)(c2ccccc2)c2ccccc2)C1` (stereo not given), the “activity change, negative = cell killing” value is 4.52% (inactive). Take `O=C(O)P(=O)(O)O`: the Potency result is “inactive”.

As for `CCC(C(N)=O)N1CCCC1=O` (stereo not given), the “activity change, negative = cell killing” value was 3.38% (inactive). Turning to `N#CC(C#N)=Cc1ccc(O)c(O)c1`, the Potency was 10.6 µM (active).

Regarding `Fc1ccc(C(OCCN2CCN(CCCc3ccccc3)CC2)c2ccc(F)cc2)cc1`, the Potency was 5.96 µM (active) and 9.34 µM (active). Regarding `C=C1C[C@@H]2[C@H](CC[C@]3(C)C(=O)CC[C@@H]23)[C@@]2(C)C=CC(=O)C=C12`, the Potency is 11.9 µM (active) and 18.6 µM (active). In the case of `CCCN1CCC[C@@H]2Cc3nc(N)ncc3C[C@H]21`, the “activity change, negative = cell killing” value is -11.7% (inactive).

As to `N[C@@H](Cc1ccc(Oc2cc(I)c(O)c(I)c2)c(I)c1)C(=O)O`, the “activity change, negative = cell killing” value is 2.68% (inactive). In the case of `Oc1cc(Cl)ccc1Oc1ccc(Cl)cc1Cl`, the Potency is 6.24 µM (active). Still for that read-out and setting: in the case of `N[C@@H](Cc1ccc(N(CCCl)CCCl)cc1)C(=O)O` it was 2.66 µM (active) and 2.35 µM (active). The same measure, in the same setting: the figure for `CCC(=O)C(CC(C)N(C)C)(c1ccccc1)c1ccccc1` (stereo not given) is 30.9 µM (active); for `C[C@@H]1O[C@@H](O[C@H]2C[C@@H](O)[C@]3(CO)[C@H]4[C@H](O)C[C@]5(C)[C@@H](C6=CC(=O)OC6)CC[C@]5(O)[C@@H]4CC[C@]3(O)C2)[C@H](O)[C@H](O)[C@H]1O` it is 37.6 nM (active) and 100 nM (active) and 66.1 nM (active). Take `O=P1(NCCCl)OCCCN1CCCl` (stereo not given): the Potency entry is “inactive”.

Turning to `CN1CCN(C(=O)O[C@H]2c3nccnc3C(=O)N2c2ccc(Cl)cn2)CC1`, the compound was called inactive. `COC[C@@H](NC(C)=O)C(=O)NCc1ccccc1`: the Potency result was “inactive”.

For `CCOC(=O)C1(c2ccccc2)CCN(CCC(C#N)(c2ccccc2)c2ccccc2)CC1`, the Potency was 5.96 µM (active). `Clc1ccc(CCC(Cn2ccnc2)Sc2c(Cl)cccc2Cl)cc1` (stereo not given): the Potency was 11.9 µM (active) and 20.9 µM (active). `CC(=O)[C@H]1CC[C@H]2[C@@H]3CC[C@H]4C[C@H](O)CC[C@]4(C)[C@H]3C(=O)C[C@]12C`: the “activity change, negative = cell killing” value was -20.9% (inactive). Still for that read-out and setting: the figure for `O=C(NC(O)C(Cl)(Cl)Cl)NC(O)C(Cl)(Cl)Cl` (stereo not given) is -5.51% (inactive). `CC[C@@H](CO)NC(=O)[C@@H]1C=C2c3cccc4[nH]cc(c34)C[C@H]2N(C)C1`: the “activity change, negative = cell killing” value was -20.8% (inactive). In the case of `Nc1ccncc1`, the compound was classed as inactive. As to `CCCC(C)(COC(N)=O)COC(=O)NC(C)C` (stereo not given), the “activity change, negative = cell killing” value is 6.54% (inactive).

For `NCC(CC(=O)O)c1ccc(Cl)cc1` (stereo not given), the activity change, negative = cell killing is -19.2% [at 0.588 µM] (inactive).

As for `C[C@]12CC[C@H]3[C@@H](CCC4=CC(=O)CC[C@@H]43)[C@@H]1CC[C@@H]2OC(=O)CCc1ccccc1`, the “activity change, negative = cell killing” value is -0.869% (inactive). Same read-out and setting: the figure for `C=C1CC[C@@]2(O)[C@H]3Cc4ccc(O)c5c4[C@@]2(CCN3CC2CC2)[C@H]1O5` is 7.55% (inactive). As for `c1ccc2c(c1)Nc1ccccc1S2`, the “activity change, negative = cell killing” value was -26.8% (inactive). In the case of `c1ccc(C2CC2)c(OCC2=NCCN2)c1`, the “activity change, negative = cell killing” value is -24% (inactive). As to `Oc1ccccc1-c1ccccc1`, the “activity change, negative = cell killing” value is -6.86% (inactive). For the compound `Oc1ccc(Cl)cc1Cc1ccccc1`, the Potency is 34.7 µM (active).

For the compound `C=C(C)[C@H]1Cc2c(ccc3c2O[C@@H]2COc4cc(OC)c(OC)cc4[C@@H]2C3=O)O1`, the Potency is 0.15 µM (active). As to `CCCN1CCC[C@@H]2Cc3[nH]ncc3C[C@H]21`, the compound was called inactive. Consider `O=c1[nH]c2ccccc2n1CCCN1CCC(n2c(=O)[nH]c3cc(Cl)ccc32)CC1`, for which the Potency was 20.9 µM (active). Regarding `C[C@]12CCC(=O)C(O)=C1CC[C@@H]1[C@@H]2CC[C@]2(C)C(=O)CC[C@@H]12`, the Potency result is “inactive”. Still for that read-out and setting: in the case of `CNC(=O)c1ccc(N2C(=S)N(c3ccc(C#N)c(C(F)(F)F)c3)C(=O)C23CCC3)cc1F` it was 16.6 µM (active).

Take `Cc1cccc(C)c1NC1=NCCCS1`: the “activity change, negative = cell killing” value was -7.76% (inactive).
